± gives the standard deviation of the averaged measurements.
Each compound was assayed on IL-6-GFP PC-9GR (assay: cell viability (CCK-8 OD) relative to DMSO control (fraction of control); higher = more viable cells). Settings: compound concentration: 10 uM; treatment time: 48 h.
Method in brief: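 PC-9 and PC-9GR lung cancer cells carrying a lentiviral construct that overexpresses IL-6-GFP were seeded in 96-well plates at 3000 cells/well. Every compound in a purchased 510-compound library was applied at a final 10 μM for 48 h, and a parallel set of plates was kept for GFP imaging. Cell viability was read by CCK-8 absorbance, taking each well's optical density as a ratio to the vehicle control well. Two independent replicates were run.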

Point of comparison: `C=C1CCC2C(C)(CO)C(O)CCC2(C)C1C/C=C1\C=COC1=O` (centres undefined) [Dehydroandrographolide], cell viability 1.17 ± 0.35. Against it:
- Cl.Cl.O=C(O)COCCN1CCN(C(c2ccccc2)c2ccc(Cl)cc2)CC1 (centres undefined) [Cetirizine DiHCl] — within error, 1.08 ± 0.0043
- COc1ccc(S(=O)(=O)N(C(C)=O)c2ccccc2/C=C/c2cc[n+]([O-])cc2)cc1 — lower, 0.674 ± 0.091
- C=C1C(=O)OC2C1CCC(=C)C1CCC(=C)C12 (centres undefined) [Dehydrocostus Lactone] — lower, 0.75 ± 0.052
- Cc1nc(Nc2ncc(C(=O)Nc3c(C)cccc3Cl)s2)cc(N2CCN(CCO)CC2)n1.Cl [Dasatinib hydrochloride] — lower, 0.517 ± 0.025
- C#Cc1cccc(Nc2ncnc3cc(OCCOC)c(OCCOC)cc23)c1 [Erlotinib] — within error, 0.81 ± 0.028
- Nc1cc(C(Cl)=C(Cl)Cl)c(S(N)(=O)=O)cc1S(N)(=O)=O [Clorsulon] — within error, 1.21 ± 0.16
- CC(C(=O)O)c1ccc2c(c1)CC(=O)c1ccccc1S2 (centres undefined) [Zaltoprofen] — within error, 0.953 ± 0.054
- CNC(=NC#N)NCCSCc1nc[nH]c1C [Cimetidine] — within error, 1.56 ± 0.74
- Cc1nc2ccc(CN(C)c3ccc(C(=O)NC(CCC(=O)O)C(=O)O)s3)cc2c(=O)[nH]1 (centres undefined) [Raltitrexed] — lower, 0.5349 ± 0.0032
- O=NN(CCCl)C(=O)NCCCl [Carmustine] — within error, 1.21 ± 0.32
- COc1cc2c(cc1OC)C1CC(OC(=O)C(N)C(C)C)C(CC(C)C)CN1CC2.Cc1ccc(S(=O)(=O)O)cc1.Cc1ccc(S(=O)(=O)O)cc1 (centres undefined) [Valbenazine tosylate] — within error, 0.833 ± 0.14
- O=S(=O)([O-])CCS.[Na+] [Mesna] — within error, 1.23 ± 0.2
- Cn1c(=O)cc(N2CCCC(N)C2)n(Cc2cc(F)ccc2C#N)c1=O.O=C(O)CCC(=O)O (centres undefined) [Trelagliptin succinate] — within error, 0.825 ± 0.15
- COC(=O)c1cc(OC)c2c(c1-c1c(C(=O)OC)cc(OC)c3c1OCO3)OCO2 [Bifendate] — within error, 1.19 ± 0.22
- COc1cc2ncnc(Nc3ccc(F)c(Cl)c3)c2cc1NC(=O)/C=C/CN1CCCCC1 — lower, 0.477 ± 0.02
- Cl.Clc1ccc(CCCOCCCN2CCCCC2)cc1 [Pitolisant hydrochloride] — within error, 0.916 ± 0.11
- C=CCC1/C=C(\C)CC(C)CC(OC)C2OC(O)(C(=O)C(=O)N3CCCCC3C(=O)OC(/C(C)=C/C3CCC(O)C(OC)C3)C(C)C(O)CC1=O)C(C)CC2OC (centres undefined) [Tacrolimus (FK506)] — within error, 1.14 ± 0.079
- CCC(Nc1ncnc2[nH]cnc12)c1nc2cccc(F)c2c(=O)n1-c1ccccc1 (centres undefined) [Idelalisib (CAL-101, GS-1101)] — within error, 1.27 ± 0.14
- CN1CCC(=C2c3ccccc3C=Cc3ccccc32)CC1.Cl [Cyproheptadine hydrochloride] — within error, 0.784 ± 0.082
- O=C(O)c1cc(O)c(O)c(O)c1 [Gallic acid] — within error, 0.792 ± 0.22
- NC(=O)c1cccc2cn(-c3ccc(C4CCCNC4)cc3)nc12 (centres undefined) [Niraparib (MK-4827)] — within error, 0.841 ± 0.011
- Nc1n[n+]([O-])c2ccccc2[n+]1[O-] [Tirapazamine] — within error, 1.09 ± 0.25
- COC1CC2CCC(C)C(O)(O2)C(=O)C(=O)N2CCCCC2C(=O)OC(C(C)CC2CCC(OP(C)(C)=O)C(OC)C2)CC(=O)C(C)/C=C(\C)C(O)C(OC)C(=O)C(C)CC(C)/C=C/C=C/C=C/1C (centres undefined) [Ridaforolimus (Deforolimus, MK-8669)] — within error, 1.15 ± 0.22
- Cc1cnc(C(=O)NC2CCCCC/C=C\C3CC3(C(=O)NS(=O)(=O)C3CC3)NC(=O)C3CC(Oc4nc5ccccc5c5ccccc45)CN3C2=O)cn1 (centres undefined) [Paritaprevir (ABT-450)] — within error, 0.779 ± 0.2
- CCC(=O)OC1(C(=O)CCl)C(C)CC2C3CC(F)C4=CC(=O)C=CC4(C)C3(F)C(O)CC21C (centres undefined) [Halobetasol Propionate] — within error, 0.859 ± 0.011
- CC(Nc1ncnc2[nH]cnc12)c1cc2cccc(Cl)c2c(=O)n1-c1ccccc1 (centres undefined) [Duvelisib (IPI-145, INK1197)] — within error, 1.42 ± 0.39
- CCCCCCCCCCCC1=C(O)C(=O)C=C(O)C1=O [Embelin] — within error, 0.858 ± 0.075
- C[S+](C)CCC(N)C(=O)O.[Cl-] (centres undefined) — within error, 1.11 ± 0.29
- O=S1(=O)CCN(CN2CCS(=O)(=O)NC2)CN1 [Taurolidine] — within error, 1.22 ± 0.27
- CC(=O)OC1C(=O)C2(C)C(O)CC3OCC3(OC(C)=O)C2C(OC(=O)c2ccccc2)C2(O)CC(OC(=O)C(O)C(NC(=O)c3ccccc3)c3ccccc3)C(C)=C1C2(C)C (centres undefined) [Paclitaxel] — lower, 0.576 ± 0.036
- Cc1nc(Nc2ccc(F)cc2)nc(N2CCc3ccccc3C2C)c1C.Cl (centres undefined) [Revaprazan Hydrochloride] — within error, 1.63 ± 0.64
- CC(C(=O)O)c1ccc(-c2ccccc2)c(F)c1 (centres undefined) [Flurbiprofen] — within error, 1.04 ± 0.39
- O=C(Nc1ccc(O)cc1)c1ccccc1O [Osalmid] — within error, 1.3 ± 0.45
- CCC1(O)CC2CN(CCc3c([nH]c4ccccc34)C(C(=O)OC)(c3cc4c(cc3OC)N(C=O)C3C(O)(C(=O)OC)C(OC(C)=O)C5(CC)C=CCN6CCC43C65)C2)C1 (centres undefined) [Vincristine] — lower, 0.556 ± 0.22
- NC(CC(=O)N1CCn2c(nnc2C(F)(F)F)C1)Cc1cc(F)c(F)cc1F.O.O=P(O)(O)O (centres undefined) [Sitagliptin phosphate monohydrate] — within error, 0.836 ± 0.12
- CC(C(=O)O)c1cccc(C(=O)c2ccccc2)c1 (centres undefined) [Ketoprofen] — within error, 1.64 ± 0.37
- C=CC(=O)N1CCCC(n2nc(-c3ccc(Oc4ccccc4)cc3)c3c(N)ncnc32)C1 (centres undefined) — lower, 0.572 ± 0.048
- CC(=O)Nc1ccc(CC(=O)O)cc1 [Actarit] — within error, 1.61 ± 0.35

Source: the supplement of paper PMC8866396
